# In the library only some 9.3% were active in any assay of this set; here they are far more common.
# NPC1 prom act = NPC1 promoter activation. Huh7 NPC1 promoter luciferase reporter, 24 h. Potency, µM (top dose mostly 9.22 µM), for the others: top-dose activation, actives largely listed as activators. 2.4% of 320,000 active; also: % of control where 0% means no effect; nearly all actives have a fitted effect of over 60% in size
#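 Readout is luciferase luminescence, reflecting NPC1 promoter activation in stably transfected Huh7 cells after 24 h compound exposure at 37 °C in reduced-serum medium with 10% FBS.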
# ELG1 genotox = inducers of genotoxicity in HEK293T ELG1-luciferase cells; 1.3% of 330,000 active; Potency, µM (titrated, usually from 46 µM), inactives show at the highest dose activity change, positive = activation, most hits filed as activators; AID 504466; HEK293T ELG1-luciferase reporter, luminescence, 16 h; also: % of control where 0% means no effect; nearly all actives have a fitted effect of over 60% in size
#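 Screening used a luciferase reporter fused to human ELG1 in HEK293T cells. Luminescence was read on a CCD plate imager after 16 hr exposure and 30 min ONE-Glo incubation.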
# FLuc counter = firefly luciferase modulation, counter-screen for miR-21 project. P08659. purified FLuc, Km substrates, luminescence inhibition. Potency, µM (series often up to 57.5 µM), without a hit: at the top dose activity change, negative = inhibition, usual class: inhibitors. 6.9% of 360,000 active. AID 588342;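 also: plate controls were vehicle for no effect and reference inhibitor for full effect; nearly all actives have a fitted effect of over 55% in size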
# Target sequence (P08659 whole entry, looked up): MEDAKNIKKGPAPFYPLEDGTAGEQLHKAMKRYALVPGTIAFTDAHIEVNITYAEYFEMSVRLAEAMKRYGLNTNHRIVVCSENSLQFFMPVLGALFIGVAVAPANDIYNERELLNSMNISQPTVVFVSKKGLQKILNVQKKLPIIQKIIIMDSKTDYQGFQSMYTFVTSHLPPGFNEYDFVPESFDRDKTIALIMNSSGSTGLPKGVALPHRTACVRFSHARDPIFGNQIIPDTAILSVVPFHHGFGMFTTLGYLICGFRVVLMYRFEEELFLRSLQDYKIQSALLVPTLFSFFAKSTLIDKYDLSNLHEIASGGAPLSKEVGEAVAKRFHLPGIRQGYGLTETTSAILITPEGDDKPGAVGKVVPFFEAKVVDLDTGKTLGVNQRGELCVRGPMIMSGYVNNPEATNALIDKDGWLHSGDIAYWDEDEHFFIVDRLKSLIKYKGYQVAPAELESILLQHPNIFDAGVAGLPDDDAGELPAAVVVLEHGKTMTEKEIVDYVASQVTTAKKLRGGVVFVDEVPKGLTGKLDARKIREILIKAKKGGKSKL
#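 Purified P. pyralis luciferase (10nM final) with 10uM D-luciferin and 10uM ATP (Km levels) in 50mM Tris acetate pH 7.5, 10mM Mg acetate, 0.01% Tween-20, 0.05% BSA; qHTS 6-point titration, ~60 µM downward; luminescence read.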
# SMN2 splice up = enhancers of SMN2 splice variant expression | HEK293 SMN2-luciferase splicing reporter, luminescence, 30-36 h | Potency, µM (series often up to 46.1 µM), for inactives: at the top dose activity change, positive = activation, most hits filed as activators | 2.8% of 210,000 active | AID 1458; also: % of control where 0% means no effect; nearly all actives have a fitted effect of over 55% in size
#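 HEK293 cells carry an SMN2 minigene-luciferase reporter in which exon 7 inclusion puts luciferase in frame. Cells were seeded at 2000 cells/well, attached for 10-12 hours, then exposed to compounds for 30-36 hours at 37C before ONE-Glo luminescence.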
# ELG1 DNA repair = ELG1-dependent DNA repair inhibition; Potency, µM (series often up to 46.1 µM), without a hit: at the top dose activity change, negative = inhibition, hits mostly inhibitors; HEK293T ELG1-luciferase reporter, luminescence, 16 h; DNA damage induced by 5-fluorouridine; 2.3% of 330,000 active; AID 504467; also: % is scaled to controls: 0 for no effect and ±100 for the full control effect; nearly all actives have a fitted effect of over 55% in size
#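 DMSO vehicle served as the neutral condition. Each well held 2,000 cells given 5-fluorouridine plus compound; after 16 hr at 37 °C/5% CO2, ONE-Glo was added and luciferase measured 30 min later.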
# Rab9 promoter act = activates the Rab9 promoter; 2.8% of 320,000 active; Huh7 Rab9 promoter-luciferase reporter, luminescence, 24 h; AID 485297; Potency, µM (series often up to 9.22 µM), for inactives: at the highest dose activation, negative = inhibition, most hits filed as activators; also: % of control where 0% means no effect; nearly all actives have a fitted effect of over 60% in size
#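 Huh7 cells stably carrying a Rab9 promoter-luciferase reporter, 1500 cells per well in OP-MEM I with 10% FBS, treated with compound 24 hours at 37C. Luciferase activity read by luminescence after 10 minutes with Amplite reagent.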
# * = called active by the depositor; ? = inconclusive; / = not tested or not shown; [ ] = dose if it differs, or a comment. Calls follow the shape of the dose curve; as a rule, active = well fitted curve in the direction sought with a large enough effect; inconclusive = small, poorly fitted or top-dose-only effect, or another doubt; inactive = no such curve, though single readings can be large; an effect the other way counts as inactive or inconclusive. Potency is read from the fitted curve at half-maximal effect.
SMILES,NPC1 prom act,ELG1 genotox,FLuc counter,SMN2 splice up,ELG1 DNA repair,Rab9 promoter act
CCOc1cc(NC(=S)Nc2ccc(Cl)cc2)c(OCC)cc1NC(C)=O,-5.9%,-4.8%,0.2%,/,7.3µM*,-7.1%
CCOC(=O)c1c(-c2ccc(C)cc2)csc1NC(=O)CCN1CCOCC1,-3.3%,-1.5%,-1.4%,-22.3%,-17.0%,-1.1%
O=C1c2ccccc2S(=O)(=O)N1Cc1nnc(-c2ccccc2Br)o1,7.8%,2.8%,21.3µM*,-6.2%,18.3%,1.4%
O=C(Nc1cccnc1)c1ccc(Br)s1,13.7%,4.8%,7.0%[2.3 µM],-12.0%,14.7%,25.7%
COc1ccc(NC(=O)Cc2ccsc2)cc1S(=O)(=O)N1CCCCC1,0.1%,-1.4%,/,/,-9.3%,-3.1%
COc1ccc2c(c1)c(=O)oc1cc(O)ccc12,1.6%,12.4%,?,/,20.5%,9.6%
COc1ccc(-c2nc(C#N)c(NCCc3ccccc3)o2)cc1,18.5%,10.8%,?,?,?,?
O=C1CCCc2nc(N3CCN(C(=O)c4ccco4)CC3)ncc21,3.98µM*,20.6µM*,26.9µM*,/,?,2.51µM*
CC(C)Oc1ccc(C(=O)Nc2nc3ccccc3[nH]2)cc1,?,?,0.12µM*,/,?,?
COc1ccc(C(=O)NCc2cccnc2)cc1S(=O)(=O)N1CCOCC1,-0.1%,-1.2%,2.6%,/,11.7%,0.0%
O=C(CCCc1ccccc1)Nc1ccnn1C1CCN(Cc2ccc(Cl)cc2)CC1,-20.0%,-6.3%,3.1%,/,?,0.9%
NS(=O)(=O)c1ccc(NC(=O)/C=C/c2cn(-c3ccccc3)nc2-c2cccc(Cl)c2)cc1,-5.4%,16.3%,-4.0%,-12.5%,?,-9.1%
c1ccc(-c2cn3c4c(sc3n2)CCCC4)cc1,0.447µM*,0.082µM*,0.151µM*,?,?,0.501µM*
CCOC(=O)N1CCN(C(=O)CCc2c(C)nc3c(c(C)nn3-c3ccc(C)c(C)c3)c2C)CC1,-6.2%,-6.2%,-7.6%,-26.7%,6.7%,-6.7%
O=C(Nc1nc2ccsc2c(=O)s1)c1ccc(F)cc1,0.398µM*,?,0.536µM*,/,?,0.282µM*
COc1cc(C)ccc1OCc1cc(C(=O)N(Cc2nccn2C)C(C)C)no1,2.51µM*,?,10.7µM*,/,?,2.24µM*
COc1cc(OC)cc(C(=O)Nc2cccc(-c3cn4ccsc4n3)c2)c1,/,/,6.01µM*,/,/,/
COc1ccc(Cc2nnc(-c3ccccc3)o2)cc1,16.6%,/,?,-13.0%,?,?
Cc1ccc(/C(N)=N/OC(=O)CSc2ccccc2)cc1,2.51µM*,?,1.69µM*,11.2µM*,?,3.55µM*
O=C(NCCC1=CCCCC1)C1CCC(CNS(=O)(=O)c2ccccc2)CC1 (stereo unspecified),1.6%,0.3%,-2.5%,-32.5%,-2.4%,-11.0%
COc1cc(CN(C)Cc2cc(=O)n3ccsc3n2)ccc1OC(F)F,-4.5%,-12.4%,-0.4%,-77.9%,13µM*,1.3%
COC(=O)c1cn[nH]c1NC(=S)Nc1ccc(Cl)c(Cl)c1,0.631µM*,0.411µM*,0.426µM*,10µM*,?,0.355µM*
COc1ccc(-c2cc(=O)oc3cc(OC(=O)C4CCCCC4)c(Cl)cc23)cc1,11.2%,-11.9%,-1.3%,-36.2%,3.26µM*,7.2%
Cc1ccc(NC(=O)CCc2c(C)nn(-c3ccc(N4CCOCC4)nn3)c2C)cc1,6.4%,10.5%,?,/,2.1%,24.8%
CN(Cc1ccccc1)C(=O)COC(=O)C12CC3CC(CC(Br)(C3)C1)C2,/,-3.8%,/,/,-10.5%,/
SMILES,NPC1 prom act,ELG1 genotox,FLuc counter,SMN2 splice up,ELG1 DNA repair,Rab9 promoter act
CC(C)=C1C(=O)C(c2ccccc2)=C2CN3C(=O)N(CCc4ccccc4)C(=O)[C@]3(Cc3ccccc3)[C@H]21,/,/,/,-5.0%,/,/
Cc1ccc(SCCC(=O)N2CCC(C)CC2)cc1,4.47µM*,?,13.5µM*,?,?,3.55µM*
COC(=O)N/N=C/c1sc(N2CCCCC2)nc1-c1cccs1,1.6%,-1.7%,?,19.5%,-20.7%,-2.1%
COCCNc1oc(-c2ccc(Cl)cc2)nc1C#N,?,?,10.7µM*,?,?,?
Cc1ccc(C(=O)NCCc2ccncc2)cc1,?,?,21.3µM*,?,?,?
O=C(N/N=C(\c1ccccc1)c1cccnc1)c1ccc(O)cc1,1.3%,1.0%,1.0%,/,-4.2%,2.4%
Cc1nnc2c3ccccc3c(-c3cccs3)nn12,-21.9%,12.6µM*,-0.1%,11.2µM*,?,0.3%
CCOC(CNC(=O)c1cccn2c(=O)c3cc(Cl)ccc3nc12)OCC,11.1%,-13.1%,-3.0%,-5.2%,23.1µM*,3.5%
CCc1ccccc1NC(=O)CCc1nc(-c2ccc(C)cc2)no1,-2.7%,4.1%,3.0%,-15.2%,-11.8%,-6.0%
COc1ccc(/C=C/C(=O)C2C(=O)C=C(C)OC2=O)cc1O (stereo unspecified),?,?,6.01µM*,11.6%,?,18.2%
C=CC[C@H](CC(=O)N(CCO)Cc1ccccc1)C(=O)NC[C@H](OC(=O)[C@@H](CC=C)Cc1ccc(F)cc1)c1ccccc1,/,-14.0%,/,/,14.6µM*,/
Cc1ccc(SCCC(=O)N2CCCC2)cc1,24.8%,14.6µM*,-13.6%,-11.7%,?,25.0%
COc1cccc(NC(=O)COc2ccccc2)c1,?,?,?,/,?,19.1%
COc1ccc(Cl)cc1Nc1nc(-c2cccnc2)cs1,0.5%,-0.1%,?,/,?,-3.1%
CC(=O)OC1CC(C)(C)N(OC(=O)c2ccccc2)C(C)(C)C1,3.1%,0.2%,4.4%,16.6%,-1.8%,-0.7%
N/C(=N\OC(=O)c1ccc(Cl)c(Cl)c1)c1cccc(CSc2ccccn2)c1,?,?,8.49µM*,/,?,?
COc1ccc(-c2nnc(NC(=O)c3cc(C)on3)s2)cc1,8.9%,?,12µM*,?,?,-1.0%
O=Nc1c(-c2c(O)[nH]c3cc(Br)ccc23)[nH]c2ccccc12,2.91µM*,?,9.53µM*,15.8µM*,?,3.66µM*
CCCOc1ccc(N2C(=O)CC(N3CCN(c4ccc([N+](=O)[O-])cc4)CC3)C2=O)cc1 (stereo unspecified),-6.9%,-7.2%,-2.1%,/,2.06µM*,-2.1%
COc1cccc(C(=O)Oc2ccccc2/C=C\C(=O)c2cc3ccccc3o2)c1,2.82µM*,15.9%,?,-103.5%,?,?
O=C(CSc1nc2ccccc2n1-c1ccccc1)Nc1ncc(Cl)cc1Cl,3.2%,-9.6%,-3.1%,4.47µM*,5.5%,18.5%
